Calls of active or inactive are those of the source.
How the values were obtained:
[1] = tested on: Human papillomavirus type 1a protein E7 (residues 44-93); assay: HPV1a E7 fragment binders on microarrays, primary screen, biochemical, small-molecule microarray, residues 44-93, 635 nm fluorescence (AID 1108); conditions: small-molecule microarray binding, fluorescence 635 nm; higher = more signal;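 note: E7 fragment applied at 1 µg/mL in TBST for 1 h at 4 C; score combines spot fluorescence with its signal to noise ratio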
[2] = modulators of HCV replicon luciferase signal, primary screen, HCV replication inhibitor project, Huh7 cells, luciferase reporter (AID 1109); conditions: 48 h, higher = more signal;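 note: huh7 hepatoma cells harbouring a luciferase neomycin HCV replicon reporter; luciferase luminescence as measure of HCV replicon replication; test concentration not given here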
[3] = target: Left-right determination factor 2 (Homo sapiens) (UniProt O00292); assay: LEFTY2 binders on small-molecule microarrays, primary screen, biochemical, small-molecule microarray, 635 nm fluorescence scan (AID 1110); conditions: LEFTY2 binding, higher = more signal
Left-right determination factor 2 (Homo sapiens), sequence (O00292 whole entry, looked up): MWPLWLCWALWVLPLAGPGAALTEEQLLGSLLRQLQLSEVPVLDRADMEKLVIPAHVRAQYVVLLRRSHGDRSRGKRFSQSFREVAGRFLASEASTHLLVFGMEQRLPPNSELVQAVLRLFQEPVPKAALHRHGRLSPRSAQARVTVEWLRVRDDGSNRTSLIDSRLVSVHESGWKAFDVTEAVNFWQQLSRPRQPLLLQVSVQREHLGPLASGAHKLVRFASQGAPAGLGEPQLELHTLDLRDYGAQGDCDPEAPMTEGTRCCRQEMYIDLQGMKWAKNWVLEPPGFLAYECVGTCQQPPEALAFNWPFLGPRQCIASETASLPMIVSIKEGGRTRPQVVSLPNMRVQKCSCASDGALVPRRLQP

[4] = target: Calmodulin-1 (Homo sapiens) (UniProt P0DP23); assay: CALM1 binders on microarrays, EGTA buffer, profiling panel, biochemical, small-molecule microarray, Cy5-labelled CALM1 (AID 1111); conditions: Cy5-CALM1 binding fluorescence, higher = more signal;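 note: labelled calmodulin applied in Tris saline Tween buffer holding calcium plus EGTA and DTT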
[5] = target: Calmodulin-1 (Homo sapiens) (UniProt P0DP23); assay: calcium-bound CALM1 binders on microarrays, profiling panel, artefact control for SMM control-protein annotation, biochemical, small-molecule microarray, Cy5-labelled CALM1, plus calcium (AID 1112); conditions: Cy5-CALM1 binding fluorescence, higher = more signal;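 note: score merges spot fluorescence with signal to noise from triplicate slides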
[6] = small-molecule microarray binders of probe aWnt5a, primary screen, biochemical, biotinylated probe, 635/667 nm fluorescence (AID 1113); conditions: higher = more signal;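 note: score merges 667 nm fluorescence intensity with signal-to-noise per printed feature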
[7] = small-molecule microarray binders of probe aShh, primary screen, biochemical, biotinylated probe, 635/667 nm fluorescence (AID 1114); conditions: higher = more signal;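 note: probe is biotin-labelled aShh protein from a stem cell growth factor screen; measures binding of labelled protein to compounds printed on the slide; score merges feature fluorescence at 667 nm with signal-to-noise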
[8] = small-molecule microarray binders of probe aNog, primary screen, biochemical, biotinylated probe, 635/667 nm fluorescence (AID 1115); conditions: higher = more signal;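 note: probe is biotinylated aNog protein used at 0.15 µg/mL for 1 h at 4 C; z-score combines 667 nm fluorescence of each spot with its signal to noise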
[9] = target: Torsin-1A-interacting protein 1 (Homo sapiens) (UniProt Q5JTV8); assay: LAP1 binders from COS7 cell lysate, primary screen, small-molecule microarray, 635/667 nm fluorescence (AID 1116); conditions: COS7-hLAP1 lysate binding, 635 nm fluorescence, higher = more signal
Torsin-1A-interacting protein 1 (Homo sapiens), sequence (Q5JTV8 whole entry, looked up): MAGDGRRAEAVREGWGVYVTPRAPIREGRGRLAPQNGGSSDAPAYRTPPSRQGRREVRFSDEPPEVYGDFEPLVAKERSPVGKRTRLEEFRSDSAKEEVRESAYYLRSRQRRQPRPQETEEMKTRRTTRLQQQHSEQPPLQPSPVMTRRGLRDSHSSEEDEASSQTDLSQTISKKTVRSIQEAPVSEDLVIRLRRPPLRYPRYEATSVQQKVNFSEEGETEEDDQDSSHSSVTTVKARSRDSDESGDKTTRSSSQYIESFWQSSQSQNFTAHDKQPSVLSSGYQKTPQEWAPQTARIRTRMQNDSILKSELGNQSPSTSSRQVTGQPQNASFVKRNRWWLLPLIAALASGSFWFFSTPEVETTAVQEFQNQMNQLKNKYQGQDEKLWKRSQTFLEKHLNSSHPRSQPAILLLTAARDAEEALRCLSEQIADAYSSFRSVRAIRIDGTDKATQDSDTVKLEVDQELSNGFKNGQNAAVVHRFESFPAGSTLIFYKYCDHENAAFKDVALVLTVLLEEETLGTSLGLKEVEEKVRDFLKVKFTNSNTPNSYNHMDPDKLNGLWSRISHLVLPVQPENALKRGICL

[10] = target: Alpha-bungarotoxin (Bungarus multicinctus) (UniProt P60615); assay: alpha-bungarotoxin binders on microarray, profiling panel, artefact control for SMM control protein annotation, biochemical, small-molecule microarray, Alexa647 label, 635/667 nm fluorescence (AID 1117); conditions: alpha-BTX-A647 binding fluorescence, higher = more signal
Alpha-bungarotoxin (Bungarus multicinctus), sequence (P60615 whole entry, looked up): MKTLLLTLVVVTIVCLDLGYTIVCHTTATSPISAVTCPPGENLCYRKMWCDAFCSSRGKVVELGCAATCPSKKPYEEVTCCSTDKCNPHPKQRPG

Albumin (Bos taurus) = Albumin (Bos taurus) (UniProt P02769); assay: bovine serum albumin binders on microarray, profiling panel, artefact control for SMM control protein annotation, biochemical, small-molecule microarray, Alexa647 label, 635/667 nm fluorescence (AID 1118); conditions: BSA-A647 binding, fluorescence 635 nm, higher = more signal;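 note: score merges 667 nm emission intensity and signal-to-noise per printed compound spot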
Albumin (Bos taurus), sequence (P02769 whole entry, looked up): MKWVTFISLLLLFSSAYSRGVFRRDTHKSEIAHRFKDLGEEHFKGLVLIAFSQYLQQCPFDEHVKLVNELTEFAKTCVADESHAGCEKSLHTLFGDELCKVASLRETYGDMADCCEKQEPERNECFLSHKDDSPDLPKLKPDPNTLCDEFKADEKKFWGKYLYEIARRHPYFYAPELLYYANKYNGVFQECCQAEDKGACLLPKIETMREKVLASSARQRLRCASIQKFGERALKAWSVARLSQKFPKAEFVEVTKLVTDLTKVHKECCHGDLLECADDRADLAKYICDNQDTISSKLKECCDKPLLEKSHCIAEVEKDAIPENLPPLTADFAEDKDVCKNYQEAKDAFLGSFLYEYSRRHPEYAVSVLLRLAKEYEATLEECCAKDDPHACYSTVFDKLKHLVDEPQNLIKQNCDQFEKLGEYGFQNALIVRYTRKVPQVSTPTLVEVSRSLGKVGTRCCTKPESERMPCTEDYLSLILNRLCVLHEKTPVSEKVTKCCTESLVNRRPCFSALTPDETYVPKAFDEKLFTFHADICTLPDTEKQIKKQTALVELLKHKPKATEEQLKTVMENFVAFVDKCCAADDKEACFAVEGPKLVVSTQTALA

[11] = small-molecule microarray binders of probe aXIP, primary screen, biochemical, NeuroSMM set, 635/667 nm fluorescence (AID 1119); conditions: higher = more signal, called active from +8 up or from −8 down;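 note: probe is the protein aXip251-270 applied at 1 µg/mL to compound-printed slides; binding of probe to printed compounds measured as 667 nm fluorescence plus signal to noise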
[12] = small-molecule binders of probe aNOTCH3, primary screen, biochemical, small-molecule microarray, 635/667 nm fluorescence (AID 1120); conditions: higher = more signal;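 note: probe is a biotin-tagged antibody raised against NOTCH3 rather than NOTCH3 protein; score merges spot fluorescence near 667 nm with spot signal to noise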
[13] = small-molecule binders of probe aNOTCH2, primary screen, biochemical, small-molecule microarray, 635/667 nm fluorescence (AID 1121); conditions: higher = more signal;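 note: score merges feature fluorescence read at 667 nm with its signal to noise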
[14] = target: Carbonic anhydrase 2 (Homo sapiens) (UniProt P00918); assay: CAII small-molecule binders, profiling panel, biochemical, small-molecule microarray, Alexa647-labelled CAII (AID 1122); conditions: CAII-A647 binding fluorescence, higher = more signal
[15] = COS7 lysate on small-molecule microarray, probe aHis, 635 nm (AID 1123); conditions: COS7 cell lysate, fluorescence, higher = more signal;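 note: z-score combines 667nm fluorescence intensity with signal-to-noise per printed compound spot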
[16] = compound binding in COS7 lysate, probe aLAP1, primary screen, cell lysate, small-molecule microarray (AID 1124); conditions: probe aLAP1, fluorescence, higher = more signal;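 note: lysate comes from COS7 cells expressing LAP1 and is applied at 0.3 µg/mL; score merges spot fluorescence near 667 nm with signal-to-noise over triplicate slides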
Sam68 (KHDRBS1) = assay: Sam68 small-molecule binders, primary screen, biochemical, small-molecule microarray, 635 nm fluorescence (AID 1125); conditions: small-molecule microarray binding, higher = more signal;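 note: score merges 667 nm channel intensity with signal to noise over triplicate slides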
[17] = tested on: Chordin-like protein 2 (CHRDL2); assay: CHRDL2 small-molecule binders, primary screen, biochemical, small-molecule microarray, 635 nm fluorescence (AID 1126); conditions: small-molecule microarray binding, fluorescence 635 nm; higher = more signal;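 note: printed compound slides probed with Chrdl2 protein at 4 µg/mL for 1 h at 4 C; score merges 667 nm emission intensity with signal to noise over three replicate slides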
[18] = target: Concanavalin-A (Canavalia ensiformis) (UniProt P02866); assay: ConA small-molecule binders, primary screen, artefact control for SMM control protein annotation, biochemical, small-molecule microarray, Alexa647 label, 635 nm (AID 1127); conditions: ConA-A647 binding fluorescence, higher = more signal;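 note: z combines 667 nm emission intensity with signal-to-noise across three replicate slides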
Concanavalin-A (Canavalia ensiformis), sequence (P02866 whole entry, looked up): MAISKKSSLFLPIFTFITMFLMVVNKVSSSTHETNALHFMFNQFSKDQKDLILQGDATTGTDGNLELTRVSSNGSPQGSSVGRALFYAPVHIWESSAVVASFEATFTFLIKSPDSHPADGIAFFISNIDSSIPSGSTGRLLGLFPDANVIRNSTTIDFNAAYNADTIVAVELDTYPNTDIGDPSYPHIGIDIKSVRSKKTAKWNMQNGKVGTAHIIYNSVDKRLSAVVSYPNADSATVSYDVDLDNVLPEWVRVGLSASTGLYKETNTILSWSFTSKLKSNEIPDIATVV

Row | SMILES | composite z-score [1] | z-score [2] | composite z-score [3] | composite z-score [4] | composite z-score [5] | composite z-score [6] | composite z-score [7] | composite z-score [8] | composite z-score [9] | composite z-score [10] | composite z-score (Albumin (Bos taurus)) | composite Z-score [11] | composite z-score [12] | composite z-score [13] | composite z-score [14] | composite z-score [15] | composite z-score [16] | composite z-score (Sam68 (KHDRBS1)) | composite z-score [17] | composite z-score [18]
1 | CCCNC(=O)OC[C@H]1O[C@H](CCON=C(C)CCN2CCc3nc(CC)c(CC)cc3C2)C=C[C@@H]1Oc1ccc(OC)cc1 | -0.263 | -3.27 | 0.223 | -0.254 | -0.875 | -0.034 | -0.154 | -0.4 | 0.345 | 0.381 | 0.322 | 0.0421 (inactive) | 0.105 | -0.14 | -0.164 | 0.176 | 0.0186 | 0.285 | -0.0024 | 0.0004
2 | CSCC[C@@H]1NC(=O)CC=C[C@@H](C)COC(=O)[C@@H](C)COC1=O | -2.17 | 0.371 | 0.294 | -1.31 | -1.61 | -0.197 | -0.366 | -0.15 | 0.574 | -2.23 | -1.1 | 0.517 (inactive) | -0.155 | -0.175 | -0.762 | -1.1 | 0.145 | -0.399 | 0.683 | -2.02
3 | CC(C)CON=C1C[C@@H](O)[C@@H](O)[C@@H]2[C@@H]3C(=O)N(c4cccc(Oc5ccccc5)c4)C(=O)[C@@H]3CC[C@@H]12 | 1.35 | 0.251 | 0.374 | 1.05 | -0.426 | 0.0215 | -0.221 | -0.158 | 1.06 | 0.538 | 0.621 | 0.0388 (inactive) | -0.0377 | -0.121 | 0.418 | 1.04 | 0.118 | 1.17 | 0.232 | 1.13
4 | CC(CCN1CCCCc2nc(C)c(C)cc21)=NO[C@@H](C)c1cn([C@H](CO)Cc2ccccc2)nn1 | 0.271 | -0.507 | 0.813 | 0.404 | -0.0345 | -0.152 | -0.117 | -0.397 | 0.691 | 0.414 | 0.779 | 0.364 (inactive) | 0.0833 | -0.14 | 0.464 | -0.01 | -0.248 | 0.719 | 0.953 | 0.249
5 | CC(CCN1CCCCc2nc(C)c(C)cc21)=NOC[C@@H](O)COCc1ccco1 | -1.68 | 0.0716 | 1.61 | -1.34 | -1.81 | -0.129 | 0.0121 | -0.911 | 0.43 | -0.527 | -0.732 | 1.28 (inactive) | 0.149 | -0.137 | -0.297 | -0.964 | -0.125 | 0.428 | 1.63 | -1.26
